Only some compounds are listed: those with a hit (about 2.4% of all), similar ones and a draw of the others.
D2 antagonist – HTS Assay for Allosteric Antagonists of the Human D2 Dopamine Receptor: Primary Screen for Antagonists | D(2) dopamine receptor (Homo sapiens), P14416 | HEK293 TREx D2 cells, calcium flux, dopamine EC80 | inhibition, % at 10 µM | 340,000 tested, 2% active | AID 485344, 2010; in the data active = inhibition above about 30%; inactive = below that, where a call was filed; also: 0% is about no effect
Target sequence (P14416 whole entry, looked up): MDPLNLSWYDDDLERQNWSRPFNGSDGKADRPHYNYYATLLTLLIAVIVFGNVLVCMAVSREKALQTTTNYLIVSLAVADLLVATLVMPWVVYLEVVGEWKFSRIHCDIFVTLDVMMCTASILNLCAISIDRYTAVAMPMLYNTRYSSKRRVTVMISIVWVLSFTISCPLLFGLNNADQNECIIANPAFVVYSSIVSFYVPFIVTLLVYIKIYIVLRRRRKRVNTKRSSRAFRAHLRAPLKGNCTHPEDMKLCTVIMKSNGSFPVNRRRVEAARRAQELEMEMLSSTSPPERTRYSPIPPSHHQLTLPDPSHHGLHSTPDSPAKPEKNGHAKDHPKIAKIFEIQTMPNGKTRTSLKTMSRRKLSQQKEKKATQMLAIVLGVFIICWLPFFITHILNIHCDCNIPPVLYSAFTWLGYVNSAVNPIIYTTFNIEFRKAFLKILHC
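Compounds are added to dye-loaded, induced HEK293 T-REx cells coupled to calcium release via D2; after a 3 min kinetic read an EC80 dopamine stimulus is given and fluorescence is recorded for 3 more min.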
D2 PAM-1 – Beta-Arrestin HTS for Positive Allosteric Modulators of the Human D2 Dopamine Receptor: Potentiators; potentiation, % (test concentration not listed); D(2) dopamine receptor (Homo sapiens), P14416; DiscoveRx D2 beta-arrestin cells, luminescence, 90 min; 100% = 57 uM dopamine signal; 360,000 tested, 0.23% active; in the data active = potentiation above about 50%; inconclusive = mostly about 30% to 49%
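PathHunter D2 cells, attached overnight at 37 deg C, received compound in DMSO plus dopamine at EC20 (50 nM final) for 90 min at 37 deg C. Beta-arrestin recruitment was read as luminescence after 1 h with detection reagent at ambient temperature.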
D2 ag-1 – HTS Assay for Allosteric Agonists of the Human D2 Dopamine Receptor: Primary Screen for Agonists | 340,000 tested, 0.53% active | activation, % at 2 µM | HEK293 T-REx D2 cells, calcium flux agonist mode | D(2) dopamine receptor (Homo sapiens), P14416;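 active = activation over 3 SD above normal in the single-dose calcium agonist read, cut at about 30% in these data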; also: 0% is about no effect
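Agonism scored from kinetic calcium signal (1 read/sec, 180 s) following compound pin transfer, after a 10 s baseline. Cells: HEK293 Trex line expressing inducible D2 receptor coupled to calcium, dye-loaded after overnight culture at 30 C.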
D2 PAM-2 – HTS Assay for Positive Allosteric Modulators of the Human D2 Dopamine Receptor: Primary Screen for Potentiators; D(2) dopamine receptor (Homo sapiens), P14416; HEK293 T-REx D2, calcium flux, EC20 dopamine potentiation; potentiation, % at 10 µM; 340,000 tested, 0.34% active; AID 485347, 2010;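 active = potentiation over 3 SD above the plate norm, cut at about 30% in these data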; also: 0% is about no effect
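Calcium flux readout, no-wash dye, 1 read/s. Inducible HEK293 Trex D2 line, overnight 30 C. Compound alone 180 s (agonist flags), then EC20 dopamine, another 180 s to score potentiation.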
D2 ag-2 – Beta-Arrestin HTS for Positive Allosteric Modulators of the Human D2 Dopamine Receptor: Agonists | 360,000 tested, 0.084% active | DiscoveRx PathHunter D2 beta-arrestin, luminescence, 90 min; 100% = 57 uM dopamine signal | activation, % (no concentration beside the values) | AID 624465, 2012; in the data active = activation above about 40%; inconclusive = between about 15% and that limit
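Agonist mode: compounds alone added to overnight-plated D2 PathHunter cells for 90 min at 37 C, with 57 uM final dopamine (EC100) defining full response. Beta-arrestin recruitment detected by chemiluminescent reagent, read after 1 h at ambient temperature.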
* hit, by the source's call; ? = inconclusive; · = not tested or not shown.

SMILES | D2 antagonist | D2 PAM-1 | D2 ag-1 | D2 PAM-2 | D2 ag-2
Cc1nc([N+](=O)[O-])c(Br)n1CC(=O)c1cccc([N+](=O)[O-])c1 | -9 | 5 | 0 | 25 | 6
CCOC(=O)c1c(N)n(-c2ccc(Cl)c(Cl)c2)c2nc3ccccc3nc12 | · | · | 0 | 0 | ·
CN1C(=O)[C@H]2[C@@H](c3ccc(C(F)(F)F)cc3)N[C@]3(CCCN(Cc4cccn4C)C3=O)[C@H]2C1=O | · | -2 | · | · | -7
CCCN1CCCc2cc(CN)ccc21 | 9 | 50* | 0 | -9 | 4
CN(C)S(=O)(=O)c1cccc(NC(=O)CCSc2ccc(Cl)cc2)c1 | 33* | -25 | 1 | -20 | -2
Cc1nonc1NC(=O)CSc1nc(C2CCCCC2)nc2ccccc12 | 54* | -14 | -1 | 2 | -4
Cc1ccc(-c2noc(CCC(=O)NCCCN3CCN(c4ccc(F)cc4)CC3)n2)cc1 | 61* | -12 | 0 | -19 | 0
CC(=O)NS(=O)(=O)c1ccc(NC(=O)c2cc(-c3cccs3)nc3ccccc23)cc1 | 17 | -1 | 37* | -17 | 1
COc1ccc(NC(=O)C2(c3ccc(NC(=O)c4ccc(OC)c(OC)c4)cc3)CCCC2)cc1 | 19 | -2 | 0 | -3 | 5
Cc1ccccc1/C=N/NC(=O)c1cccnc1 | -12 | -3 | 0 | 4 | -7
COC(=O)c1sccc1NC(=O)Cc1ccc(Br)cc1 | 42* | -8 | -1 | -6 | 2
Cc1ccccc1C(=O)N1CCC(C(=O)N(CC(C)C)c2c(N)n(CC(C)C)c(=O)[nH]c2=O)CC1 | -24 | -1 | 0 | 7 | -1
COCCNC(=S)NC1CC2CCC(C1)N2Cc1ccccc1 (stereo not drawn) | 9 | -26 | 0 | -30 | -3
CCCC(=O)C1=C(O)C(C(=O)OC)C(C)(C)CC1=NC(C)C (stereo not drawn) | 33* | 0 | 0 | 5 | 0
Nc1ccc(-c2nc3ncccc3o2)cc1 | 33* | -1 | 0 | 2 | -3
O=C(CSCC(=O)NC1CC1)Nc1ccc2ccccc2c1 | 35* | -29 | 1 | -21 | 0
CCOC(=O)C1CCCN(S(=O)(=O)c2cc3c(cc2C)NC(=O)CO3)C1 (stereo not drawn) | · | · | 0 | 1 | ·
CCN1CCSc2ccc(C(=O)NCc3ccc(OC(C)C)cc3)cc21 | 60* | -12 | 2 | -14 | -4
Cc1ccccc1C(=O)NNC(=O)c1ccoc1C | · | -5 | · | · | 0
CC1C(=O)N2CCCc3cc(S(=O)(=O)NCCc4ccccc4)cc1c32 (stereo not drawn) | 0 | -3 | 0 | 43* | -4
COC(=O)C1C2CC3c4[nH]c5cc(OC)ccc5c4CCN3CC2CC(O)C1OC (stereo not drawn) | · | -18 | · | · | 5
CC(C)C(=O)NNC(=O)CN1CCN(c2nc(-c3ccccc3)cs2)CC1 | -1 | -2 | 2 | 3 | -3
CCC(C(=O)Nc1ccccc1C(=O)OC)n1c(C)c2cnn(-c3ccccc3)c(=O)c2c1C (stereo not drawn) | · | · | 1 | -2 | ·
CCC(=O)c1ccc(OCC(=O)NCCCN2CCOCC2)cc1 | · | 3 | · | · | -5
Cc1ccc(-c2ocnc2C(=O)Nc2ccccc2C(=O)N2CCCC2)cc1 | 57* | -7 | -1 | -11 | 0
SMILES | D2 antagonist | D2 PAM-1 | D2 ag-1 | D2 PAM-2 | D2 ag-2
Cc1ccc(C)c(N2N=C(C(=O)O)CCC2=O)c1 | 6 | -2 | 0 | -8 | 1
Cc1cccc(-n2nnc(C(=O)NCc3ccccn3)c2N)c1 | 31* | -7 | 0 | -2 | 1
CCCNC(=O)COc1ncnc2sccc12 | 33* | 7 | 2 | 14 | 7
CC(C)c1ccc(NC(=O)CSc2n[nH]c(=O)n2-c2cccnc2)cc1 | 31* | -3 | 0 | 5 | 2
CCOc1ccc(N=C2C(=O)Nc3ccc(C)c(Br)c32)cc1 | 42* | -32 | 1 | -3 | -17
CC(C)(C)C(=O)NC(=S)NNC(=O)C(c1ccccc1)c1ccccc1 | 75* | -21 | 99* | -11 | -16
CC(=O)N1CCN(c2ccccc2NC(=O)c2cccs2)CC1 | 1 | -25 | 0 | 5 | 1
Cc1cc(Cl)ccc1OCCCC(=O)NCCCn1ccnc1 | 36* | -8 | 2 | 0 | -4
CC1(C)C(=O)Nc2ccccc2N1C(=O)COC(=O)C1CCCCC1 | -9 | -24 | 1 | 0 | 3
CC1CCCCC1NC(=O)CN1CCN(Cc2ccccc2Cl)C1=O (stereo not drawn) | 4 | -10 | 1 | 12 | -4
COc1ccc(Cl)cc1NS(=O)(=O)c1cccc(C(=O)NCC(c2ccco2)N2CCCC2)c1 (stereo not drawn) | 39* | -50 | 0 | -22 | -7
COCCCNc1ncnc2c1c(-c1ccccc1)cn2-c1ccc(C)c(Cl)c1 | · | · | 0 | 9 | ·
O=c1c2sc3ccccc3c2n(Cc2cccc(C(F)(F)F)c2)c(=O)n1-c1ccccc1 | · | · | 0 | 10 | ·
COc1ccc(-n2nc([N+](=O)[O-])c(=NCCc3ccccc3)n2O)cc1 | -9 | 131* | -1 | 14 | ?
Cc1ccc(SC[C@H](c2ccccc2)N2CCN(C)CCC2=O)cc1 | 38* | -20 | -1 | 1 | -3
COc1cc(C(=O)c2cc3c(cc2C)OCO3)cc(OC)c1OC | · | 10 | · | · | 2
COc1cc(Nc2cc(C)nc3ncnn23)cc(OC)c1 | 26 | -5 | 1 | 5 | 4
O=C(c1ccccc1Br)N(Cc1ccco1)Cc1ccco1 | · | · | -1 | -5 | ·
COc1ccc(OC)c2sc(N3CCN(C(=O)C(C)(C)C)CC3)nc12 | · | · | 0 | -7 | ·
COc1ccc(Cc2nnc(NC(=O)c3ccc(OC)c(OC)c3)s2)cc1OC | -3 | -5 | 0 | 25 | -4
OC(CNCC1CCCO1)COc1ccc(OCC(O)CNCC2CCCO2)cc1 (stereo not drawn) | -7 | -17 | 0 | 43* | -2
C1CCC(NC2=NCCO2)CC1 | · | -9 | · | · | -1
Cc1cccc(CNC(=O)C(=O)Nc2ccccc2C)c1 | · | · | 0 | 3 | ·
C1COC(NC(C2CC2)C2CC2)=N1 | 36* | -9 | 2 | -4 | 0

Compound activity (PubChem)
